Results filed as inconclusive are left out. Values without a mark were called inactive.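 Rule for the calls: active = cell viability at or below a set limit in both duplicate runs, the limit being the all-compound median minus 4 SD (cut at about 23% in these data, passing the limit was not always enough); inconclusive = no clear call, values can overlap the other calls; inactive = the rest.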
Assay: viability of HCT116 without oncogenic beta-catenin – human colon tumor cells, pilot screen (AID 823);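 note: 0% = wells killed by 20 µM Hyamine and 100% = untreated DMSO cell wells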
Conditions: HCT116 beta-catenin knockout viability, CellTiter-Glo, 60 h; at 10 µM; active compounds read low

Structure (SMILES) | viability [%]
CCCCOC(=O)Cc1c(O)c2ccccc2[nH]c1=O | 102
CCOc1ccc(S(=O)(=O)Nc2ccccc2C(=O)NCC2CCCO2)cc1 (centres undefined) | 94.1
O=C1C(Cl)=C(NCC2CCCO2)C(=O)N1C1CCCCC1 (centres undefined) | 88.3
CC1=C(C(=O)N2CCOCC2)C(c2cccs2)NC(=O)N1 (centres undefined) | 99.8
CCC1CCCCN1C(=O)CSc1nnc(-c2ccc(Cl)cc2)o1 (centres undefined) | 87
COC(=O)CN1C(=O)C(O)(CC(=O)c2cccc(Br)c2)c2ccccc21 (centres undefined) | 90.9
O=P(O)(CCc1ccccn1)CN1CCOCC1 | 92.6
O=C(NCc1cccnc1)NC1(C(F)(F)F)Oc2ccc(Cl)cc2O1 (centres undefined) | 52.6
CN(C)C(C(=O)NC1CCCCC1)c1ccc(Cl)cc1 (centres undefined) | 80.2
COc1ccc(C)cc1NC(=O)C1CCCN(S(=O)(=O)c2c(C)noc2/C=C/N(C)C)C1 (centres undefined) | 102
COc1ccc(S(=O)(=O)Nc2ccc3c(c2)OCO3)cc1C(=O)O | 93.5
O=C(Nc1nnc(C2CC2)s1)c1cc(-c2ccccc2)nn1-c1ccccc1 | 76.6
O=C(Oc1cccnc1)c1cccc(Cl)c1 | 101
COc1ccc(N2CCN(C(=O)c3ccc4nc(N5CCCCC5)sc4c3)CC2)cc1 | 101
O=C(Cn1cc2c(n1)CCCC2)Nc1ccccc1Br | 95.7
CCCN(CC1CC1)S(=O)(=O)c1ccc(S(N)(=O)=O)cc1 | 100
Fc1ccccc1N1CCN(C2CCN(Cc3c[nH]c4ccccc34)CC2)CC1 | 47.1
COc1ccccc1NC(=O)C1=C(C)Nc2nc(-c3cccs3)nn2C1c1cccnc1 (centres undefined) | 86.7
COc1ccccc1NC1C=CS(=O)(=O)C1 (centres undefined) | 99.5
COc1ccc(C2(C(=O)NCCCN(C)C)CCOCC2)cc1 | 98.3
COc1ccccc1C1NC(=O)NC(C)=C1C(=O)Nc1cccc(C)c1C (centres undefined) | 105
CCCCSCc1[nH]c(=O)[nH]c1C(=O)CCCCC(=O)OCC | 99.4
Cn1cc(S(=O)(=O)N2CCN(Cc3ccccc3)CC2)c(=O)n(C)c1=O | 95.2
CCOc1ccc(S(=O)(=O)n2ccnc2)c2ccccc12 | 101
